Screening results: PubChem, National Center for Advancing Translational Sciences (NCATS)
Most compounds without a hit are left out; they make up all but 21% or so of the library.
Pf growth 48h – inhibits P. falciparum growth in the first generation, 48 h. Potency, µM (doses to about 28.7 µM), without a hit: top-dose activity change, negative = inhibition, usual class: inhibitors. AID 504832. actives 5.9% (n = 310,000). P. falciparum luciferase growth in erythrocytes, 48 h; also: potency is read from the fitted curve at half-maximal effect; % is scaled to controls: 0 for no effect and ±100 for the full control effect
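Luciferase-expressing parasites in RBCs, 2% Hct / 0.1% parasitemia final; RPMI 1640 + 0.5% Albumax; 37 C, 5% CO2, one generation; luminescence read-out, lower signal = inhibition.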
Cycloheximide cs – affects cycloheximide protein synthesis inhibition readout, counter-screen; cell reporter, cycloheximide protein synthesis inhibition counterscreen; max response, %; actives 12% (n = 300,000); AID 2314; in the data active = max response mostly above about 13%, no sharp cut-off; inactive = mostly below about 14%; also: read at 38.3 µM for the half of the compounds with a filed dose; 0% is about no effect
Shiga toxin inh – inhibitors of Shiga toxin in Vero cells | Vero cells, Shiga toxin protein synthesis inhibition reporter | AID 2315 | actives 9.2% (n = 290,000) | inhibition, % at 38.7 µM; in the data active = inhibition mostly above about 28%, no sharp cut-off; inactive = mostly below about 43%; also: 0% is about no effect
Pf growth 96h – P. falciparum growth inhibition at 96 hour, primary screen for plastid delayed-death inhibitors; P. falciparum luciferase reporter growth, 96 h; Potency, µM (top dose mostly 28.7 µM), for inactives: at the highest dose activity change, negative = inhibition, hits mostly inhibitors; actives 6.9% (n = 320,000); AID 504834; also: potency is read from the fitted curve at half-maximal effect; % is scaled to controls: 0 for no effect and ±100 for the full control effect
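96 h incubation, 37 C, 5% CO2, of luciferase-reporter P. falciparum-infected RBCs (2% hematocrit, 0.05% parasitemia final) with test compounds; endpoint luminescence.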
* = called active by the depositor; [ ] = another dose, or the depositor's remark. Unless noted, calls follow the shape of the dose curve; as a rule, active = well fitted inhibition curve with a large enough effect; inconclusive = small, poorly fitted or top-dose-only effect, or another doubt; inactive = no such curve, though single readings can be large or run the other way.

Screening Nc1ccc(NC(=O)c2cccc(C(=O)Nc3ccc(N)cc3Cl)c2)c(Cl)c1 returned Pf growth 48h -18.6%, Cycloheximide cs -0.6, Shiga toxin inh -2.6 and Pf growth 96h 143.4%.
COc1ccccc1N1CCN(C(c2ccc(Cl)cc2)c2nnnn2C(C)(C)C)CC1 (stereo unspecified) was read as Pf growth 48h 6.57µM*, Cycloheximide cs -2.8, Shiga toxin inh -13.7 and Pf growth 96h inconclusive.
For CCC(=O)N1CCN(c2nc(CC)nc3sc4c(c23)CCCC4)CC1 the results were Pf growth 48h inconclusive, Cycloheximide cs -2.6, Shiga toxin inh -13.9 and Pf growth 96h -26.4%.
CC(=O)n1cc([C@@H]2C=C(C(=O)N3CCOCC3)O[C@H](OCc3ccc(CO)cc3)C2)c2ccccc21 was read as Pf growth 48h inconclusive, Cycloheximide cs -1.8, Shiga toxin inh -10.5 and Pf growth 96h inconclusive.
Cc1ccc(C(=O)N/C(=C\c2ccc(-c3ccccc3[N+](=O)[O-])o2)C(=O)NCCCN(C)C)cc1 was read as Pf growth 48h 2.62µM*, Cycloheximide cs 10.4, Shiga toxin inh 15.0 and Pf growth 96h 5.22µM*.
`CCCN(CCC)CC(O)COc1ccc([N+](=O)[O-])cc1` (stereo unspecified) gave Pf growth 48h inconclusive, Cycloheximide cs 2.8, Shiga toxin inh -15.4 and Pf growth 96h 14.7µM*.
Screening Nc1ccccc1SCc1csc(-c2ccc(Cl)cc2)n1 returned Pf growth 48h 171.5%, Cycloheximide cs 44.1*, Shiga toxin inh 112.9* and Pf growth 96h 51.7%.
For COC(=O)C1=C(O)/C(=C\c2cc(C)n(-c3ccccc3F)c2C)N=C1C the results were Pf growth 48h inconclusive, Cycloheximide cs 33.6*, Shiga toxin inh 82.0* and Pf growth 96h -39.8%.
For C=CCSc1nnc(NC(=O)CCN2C(=O)C3CC=CCC3C2=O)s1 (stereo unspecified) the results were Pf growth 48h 17.0% and Pf growth 96h -7.9%.
`NC(=O)c1cc(S(=O)(=O)N2CCOCC2)cs1` gave Pf growth 48h 5.9%, Cycloheximide cs -1.0, Shiga toxin inh 8.9 and Pf growth 96h inconclusive.
Screening CCOc1ccc(CNC(=O)c2ccco2)cc1 returned Pf growth 48h 45.8%, Cycloheximide cs 20.4*, Shiga toxin inh 40.2 and Pf growth 96h 30.6%.
`COC(=O)c1[nH]c2ccc(C)cc2c1NC(=O)CN1CCN(c2ccccc2)CC1` gave Pf growth 48h 10.4µM*, Cycloheximide cs 0.5 and Shiga toxin inh -8.7.
Screening CCN1CCN(C(=O)c2ccc(N3CC4CC(C3)c3cccc(=O)n3C4)c(NC(=O)c3cc(OC)cc(OC)c3)c2)CC1 (stereo unspecified) returned Pf growth 48h inconclusive, Cycloheximide cs 1.2, Shiga toxin inh -8.9 and Pf growth 96h 0.3%.
For Cn1c(=O)c2c(nc(NC3CCCC3)n2C)n(C)c1=O the results were Pf growth 48h 12.3%, Cycloheximide cs 25.1*, Shiga toxin inh -2.7 and Pf growth 96h 6.5%.
Screening NC(=O)c1cc([N+](=O)[O-])c(Cl)cc1NCc1cccnc1 returned Pf growth 48h -19.0% and Pf growth 96h 69.3%.
CCN(C(=O)c1ccc(S(=O)(=O)N2CCC(C)CC2)cc1)C1CCS(=O)(=O)C1 (stereo unspecified) was read as Pf growth 48h 9.3% and Pf growth 96h 13.5%.
For O=C(COC(=O)C12CC3CC(CC(C3)C1)C2)Nc1ccccc1F the results were Pf growth 48h 55.5%, Cycloheximide cs 19.2*, Shiga toxin inh 12.9 and Pf growth 96h 99.2%.
Cc1ccccc1OCC(=O)N/N=C/c1ccc(N(C)C)cc1 was read as Pf growth 48h inconclusive, Cycloheximide cs 13.1, Shiga toxin inh 41.6 and Pf growth 96h -0.8%.
Screening COc1ccc2nc3c(cc2c1)c(NC(=O)CC(C)C)nn3CC(C)C returned Pf growth 48h 5.22µM*, Cycloheximide cs -0.9, Shiga toxin inh -4.3 and Pf growth 96h inconclusive.
`Cc1ccc(NC(=O)CNc2ccc(Cl)cc2F)cc1` gave Pf growth 48h 6.1%, Cycloheximide cs 5.9, Shiga toxin inh 4.8 and Pf growth 96h inconclusive.
For O=C(NC(=S)Nc1ccc(Cl)cn1)C(c1ccccc1)c1ccccc1 the results were Pf growth 48h inconclusive, Cycloheximide cs 6.4, Shiga toxin inh 6.8 and Pf growth 96h 0.0%.
`O=C(Nc1sc2c(c1C(=O)O)CCC2)c1ccccc1` gave Pf growth 48h 44.3%, Cycloheximide cs 41.2* and Shiga toxin inh 142.8*.
Cc1ccc(/C=N/NC(=O)c2cc3c(s2)CCCC3)o1 was read as Pf growth 48h 8.28µM* and Pf growth 96h inconclusive.
COc1ccc(Br)cc1C(=O)NC(=S)Nc1c(C)n(C)n(-c2ccccc2)c1=O was read as Pf growth 48h 10.4%, Cycloheximide cs 1.1, Shiga toxin inh -1.2 and Pf growth 96h 89.2%.
Screening COc1ccc(/C=C2\SC(c3ccc(C)cc3)=NC2=O)cc1OC returned Pf growth 48h inconclusive, Cycloheximide cs 9.0, Shiga toxin inh 2.5 and Pf growth 96h inconclusive.
CCC(=O)O[C@]1(C(=O)CCl)[C@@H](C)C[C@H]2[C@@H]3CCC4=CC(=O)C=C[C@]4(C)[C@@]3(F)[C@@H](O)C[C@@]21C was read as Pf growth 48h 4.65µM*, Cycloheximide cs 7.0, Shiga toxin inh 4.4 and Pf growth 96h 4.15µM*.
For Cc1ccccc1NC(=O)COc1ccc(Br)cc1CNCCCO the results were Pf growth 48h inconclusive, Cycloheximide cs 7.0, Shiga toxin inh 8.9 and Pf growth 96h 1.85µM*.
Screening COC(=O)N/N=C/c1cc(OC)c(O)c([N+](=O)[O-])c1 returned Pf growth 48h 7.4%, Cycloheximide cs 92.2*, Shiga toxin inh 76.9* and Pf growth 96h -1.5%.
For CC(C)(C)C(=O)N1CCN(c2ncnc3scc(-c4ccccc4)c23)CC1 the results were Cycloheximide cs -2.2, Shiga toxin inh -7.0 and Pf growth 96h 13.1µM*.
CC(OC(=O)CCCN=C1NS(=O)(=O)c2ccccc21)C(=O)Nc1ccccc1F (stereo unspecified) was read as Pf growth 48h 3.6% and Pf growth 96h 11.8%.
For Cc1ccc(C(=O)NCc2ccccc2)c(F)c1F the results were Pf growth 48h 12.7%, Cycloheximide cs 13.7, Shiga toxin inh 64.7* and Pf growth 96h 18.5%.
Screening CCOc1cc(/C=C(\C#N)C(=O)Nc2ccccc2[N+](=O)[O-])ccc1OCc1cccc2ccccc12 returned Pf growth 48h 33.0%, Cycloheximide cs 9.4, Shiga toxin inh 22.7 and Pf growth 96h 51.6%.
`O=C(COC(=O)c1cccc(S(=O)(=O)NCc2ccccc2)c1)c1ccccc1` gave Pf growth 48h 10.0%, Cycloheximide cs 18.9*, Shiga toxin inh 56.7* and Pf growth 96h -9.5%.
`CCOc1ccc(-n2c(Cc3cc(=O)[nH]c(=O)[nH]3)nnc2SCc2cccnc2)cc1` gave Cycloheximide cs -1.2, Shiga toxin inh 11.8 and Pf growth 96h 13.1µM*.
Screening Cc1cccc(NS(=O)(=O)c2cnc(Cl)c(Br)c2)n1 returned Pf growth 48h 2.6%, Cycloheximide cs -1.1, Shiga toxin inh -8.3 and Pf growth 96h 22.6%.
COC(=O)c1cc2c(=O)c3ccccc3oc2nc1C was read as Pf growth 48h 180.0%, Cycloheximide cs 23.5*, Shiga toxin inh 49.0* and Pf growth 96h 145.7%.
